Data taken from PubChem BioAssay AID2061322 (National Center for Advancing Translational Sciences (NCATS), 2025).
Inconclusive results are not listed. Active and inactive are the calls of the source. Calls come from the whole dose curve; as a rule, active = well fitted inhibition curve with a large enough effect; inconclusive = small, poorly fitted or top-dose-only effect; inactive = flat fitted curve, though single readings scatter.

Assay: Identification of antibody-drug conjugate (ADC) payloads which are substrates of ATP-binding cassette drug efflux transporters: ABCG2-HEK293-R5 cell line with Ko143
Settings: ABCG2-HEK293-R5 with Ko143, CellTiter-Glo viability, 48 h
Excerpt: Antibody-drug conjugates (ADCs) feature an antibody recognizing a specific protein joined to a potent toxic payload. Numerous antibody-drug conjugates have received FDA approval; however, clinical resistance arises. Resistance mechanisms include decreased expression or mutation of the antibody target, impaired payload release, or increased expression of ATP-binding cassette (ABC) efflux transporters associated with multidrug resistance. We therefore sought to characterize the interaction of ABC multidrug transporters with ADC payloads. We performed a high-throughput screen with 27 common ADC payloads using cells lines expressing ABC transporters P-glycoprotein (P-gp, encoded by ABCB1) or ABCG2 (encoded by ABCG2). Confirmatory assays were also performed using cells transfected to express P-gp, ABCG2, or MRP1 (encoded by ABCC1). Several commonly used ADC payloads were substrates of P-gp, including calicheamicin gamma1, monomethyl auristatin E, DM1, and DM4. All the pyrrolobenzodiazepines tested - SJG136, SGD-1882, SG2057, and SG3199 - were substrates of P-gp, ABCG2, and MRP1. […] These findings highlight the risk of transporter-mediated resistance with certain ADC payloads and underscore the importance of selecting payloads that evade ABC transporter recognition in future ADC development.
HEK-293 cells were transfected with empty vector (pcDNA) or vector containing the human ABCB1 (MDR-19), ABCG2 (R-5), or ABCC1 gene (MRP1) and were maintained in EMEM with 2 mg/mL G418 added to maintain transporter expression. The HeLa derivative KB-3-1 and the P-gp overexpressing KB-8-5-11 subline were maintained in DMEM; KB-8-5-11 additionally received 100 ng/mL colchicine. H460 parental cells were obtained from the Division of Cancer Treatment and Diagnosis Tumor Repository, National Cancer Institute at Frederick, MD and were cultured in RPMI. The ABCG2 expressing subline H460 MX20 was generated by selecting H460 cells in 20 nM mitoxantrone. Media in all cases was supplemented with 10% FBS and 1% penicillin-streptomycin. […]

| SMILES | Potency |
| --- | --- |
| CC[C@H](C)[C@@H]([C@@H](CC(=O)N1CCC[C@H]1[C@H](OC)[C@@H](C)C(=O)N[C@H](C)[C@@H](O)c1ccccc1)OC)N(C)C(=O)[C@@H](NC(=O)[C@H](C(C)C)N(C)C)C(C)C | 16.9 nM (active) |
| COc1cc2cc(C(=O)N3C[C@@H](CCl)c4c3cc(O)c3ccccc43)[nH]c2c(OC)c1OC | 15 nM (active) |
| COc1cc2cc(c1Cl)N(C)C(=O)C[C@H](OC(=O)[C@H](C)N(C)C(=O)CCC(C)(C)S)[C@]1(C)OC1[C@H](C)C1C[C@@](O)(NC(=O)O1)[C@H](OC)/C=C/C=C(\C)C2 (stereo partly drawn) | 1.7 nM (active) |
